# Source: PubChem BioAssay AID743395 (Broad Institute, 2014)
# Out of some 1,200 compounds screened, about 480 (40%) were called active. So high a share suggests a set chosen from earlier hits. The list is a sample of the results. Entries with a potency or affinity are not part of this list. Values without a mark were called inactive. No rule for the calls is given here.
# Assay: viability loss in human hepatoma cells – cell-based, CellTiter-Glo luminescence, cherry-pick, set 2, cytotoxicity control, dose response (AID 743395);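 also: 0% = neutral control wells and -100% = positive control wells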
# Conditions: HepG2 viability, CellTiter-Glo ATP luminescence, 72 h; series mostly up to 26 µM; activity change, negative = cytotoxicity: at the top concentration
row,SMILES,"activity change, negative = cytotoxicity"
1,CCOC(=O)c1[nH]c(C)c(/C(O)=C2\C(=O)C(=O)N(CCCN3CCOCC3)C2c2cccs2)c1C (stereo not drawn),10.2%
2,CC(C)CC1Nc2ncnc(N3CCN(c4ccccn4)CC3)c2N(Cc2ccc(Br)cc2)C1=O (stereo not drawn),-0.413%
3,COc1ccc(-n2nnnc2C(c2ccccc2)N2CCN(C/C=C/c3ccccc3)CC2)cc1 (stereo not drawn),-7.14%
4,O=C(NNC(=O)c1ccncc1)Nc1ccc(Cl)cc1,10.9%
5,CCN1C(=O)[C@H]2[C@@H](c3ccc(-c4ccc(Cl)c(Cl)c4)cc3)N[C@@](C)(C(=O)OC)[C@H]2C1=O,-4.63%
6,NC(=O)CC(NC(=O)Cc1ccc(Br)cc1)c1ccc(NC2CC3CCC2C3)c([N+](=O)[O-])c1 (stereo not drawn),-30.8%
7,CN(C)/C=C1\C=C2C(=O)c3ccccc3N2C1=O,-9.76%
8,CC(O)CNc1nc(N)[nH]c(=O)c1N=Nc1ccccc1 (stereo not drawn),9.61%
9,CCC(C(=O)OCC(=O)C1(O)CCC2C3CCC4=CC(=O)CCC4(C)C3C(O)CC21C)C(C)C (stereo not drawn),-8.94%
10,OC[C@@H]1[C@@H](c2ccccc2)C2(CN(Cc3ccccc3F)C2)N1Cc1ccccc1F,-2.23%
11,NC(=O)c1cc(Cl)ccc1OCC(=O)NC1CC1,-6.69%
12,O=C(c1ccccc1F)N1CC[C@@H]2[C@H](CO)Nc3ccc(Br)cc3[C@@H]21,-27.6%
13,COc1ccc(C#Cc2ccc3c(c2)[C@@H]2[C@@H](CCN2C(=O)c2cccc(F)c2)[C@@H](CO)N3)cc1,-3.32%
14,O=C(NCc1nnnn1-c1ccc(Cl)cc1)C(=O)c1c[nH]c2ccccc12,0.083%
15,COc1ccc(NC(=O)N[C@@H]2CC[C@@H](CCn3cc(-c4ccc(F)cc4)nn3)O[C@@H]2CO)cc1,9.05% [at 23.5 µM]
16,NNC(=O)c1[nH]c2ccc(Cl)cc2c1-c1ccccc1,-17.7%
17,CC1CN(S(=O)(=O)c2cccc(C(=O)Nc3cc(Cl)ccc3N3CCOCC3)c2)CC(C)O1 (stereo not drawn),-14.3%
18,O=C(NC(Cc1ccccc1)C(=O)N1CCN(S(=O)(=O)c2ccccc2F)CC1)c1ccccc1 (stereo not drawn),-13.5%
19,CC(C)(C)C(=O)OCc1nc(-c2ccc(O)c(O)c2)cs1,-8.53%
20,CO[C@@H](CN(C)S(=O)(=O)c1ccc(C)cc1)[C@H](C)CN([C@H](C)CO)S(=O)(=O)c1cccc(Cl)c1,7.18%
21,COc1ccc(CNC(=O)c2cc3c(c(-c4cccc(-c5ccc(C#N)cc5)c4)n2)[C@@H](CCO)N([S@](=O)C(C)(C)C)C3)cc1,-9.63% [at 23.5 µM]

row,SMILES,"activity change, negative = cytotoxicity"
1,CC(Sc1nc2ccccc2c(=O)n1C)C(=O)Nc1ccc2c(c1)OCCO2 (stereo not drawn),-2.36%
2,COc1cccc(C(=O)c2c[nH]c(C(=O)NCCCN3CCOCC3)c2)c1,-0.29%
3,c1ccc(CCN(Cc2ccccc2)Cc2nc(C3CC3)no2)cc1,-4.04%
4,O=C(CCN1CCCCC1)N1CCc2c([nH]c3ccccc23)C1c1cccnc1 (stereo not drawn),0.121%
5,COc1ccc(OC)c(N/C(N)=N/c2nc(C)cc(C)n2)c1,-5.35%
6,COc1cc(C(O)CO)ccc1OS(=O)(=O)O (stereo not drawn),-16.3%
7,COc1ccc2c(c1OC)OCC2C (stereo not drawn),-0.236%
8,Cc1cc(C)nc(N(C#N)Cc2cccc(Cl)c2)n1,-20.8%
9,CCOc1ccc(C(=O)NCC(=O)NNC(=O)c2cc(C)oc2C)cc1OCC,3.23%
10,Cc1cccc(C(=O)OCC(=O)NC(C)C2CC3CCC2C3)c1O (stereo not drawn),-11.9%
11,Cc1ccc(-n2cc(-c3ccccc3)c3c(N4CCOCC4)ncnc32)cc1,16.3%
12,O=C(C(Cc1ccccc1)n1cccc1)N1CCCCC1 (stereo not drawn),9.04%
13,CC(C)(C)C1COc2ccccc2N1C(=O)c1cccc(Cl)c1 (stereo not drawn),-1.18%
14,C/C=C/c1ccc2c(c1)O[C@@H](CN(C)C(=O)Nc1cccc(F)c1)[C@H](C)CN([C@H](C)CO)S2(=O)=O,5.7%
15,Cc1cc2c(s1)Nc1ccccc1N=C2N1CCN(C)CC1,-19.3%
16,CCN[C@H]1CN(CCCOC)S(=O)(=O)c2sc(S(N)(=O)=O)cc21,6.26%
17,O=C(c1ccc2ccccc2c1)N1CCN(Cc2ccccc2)CC1,-13.3%
18,Cc1cccc(N2CCN(C(=O)c3c(-c4ccccc4Cl)noc3C)CC2)c1C,-18.3%
19,NC1(C(=O)O)CC1,11.4%
20,O=c1cnc2ccccc2n1CC1CCCCC1,-4.42%
21,Cc1cc(C)c(/C=C2\C(=O)Nc3ccccc32)[nH]1,-18.6%

row,SMILES,"activity change, negative = cytotoxicity"
1,Cc1cccc(N(C)S(=O)(=O)c2ccc(-c3cc(C)no3)s2)c1,10.6%
2,CC(OC(=O)c1cccs1)C(=O)NC1CCCCC1C (stereo not drawn),-16.4%
3,Cc1cc(C(=O)N/N=C/c2ccc([N+](=O)[O-])cc2)c2ccccc2n1,-25.6%
4,CN(C)c1ccc2c(c1)[C@@H]1C[C@@H](CC(=O)NCc3ccc(Oc4ccccc4)cc3)O[C@H](CO)[C@@H]1O2,-15.5%
5,CCN(CC(=O)Nc1cc(Cl)ccc1-n1cncn1)Cc1nc2ccccc2c(=O)[nH]1,-9.39%
6,Cc1cc(C(=O)N2CC=C(c3ccccc3)CC2)c2ccccc2n1,-29.1%
7,CCN(C(=O)COC(=O)c1cc2c(s1)CCCC2)c1c(N)n(Cc2ccccc2)c(=O)[nH]c1=O,-4.95%
8,O=S(=O)(Nc1ccc(F)cc1Cl)c1ccc(-c2cnc(C3CC3)o2)cc1,-20.5%
9,COc1ccccc1NS(=O)(=O)c1cc(-c2cnc(C3CC3)o2)ccc1C,-17.7%
10,CC(C)c1cccc(-c2csc(C(O)c3ccco3)n2)c1 (stereo not drawn),-11.9%
11,COc1ccc(OC)c(-c2nnc3n2N=C(c2ccc(OC)c(OC)c2)CS3)c1,-34.3%
12,Cc1cc(N2CCCC2)c(F)cc1/C=C\[N+](=O)[O-],-34.7%
13,NS(=O)(=O)c1ccc2nc(NC(=O)c3ccc4c(c3)OCCO4)sc2c1,4.38%
14,C/C=C/c1ccc([C@@H]2[C@H](CO)N(CC3CC3)[C@H]2CNC(=O)c2ccccc2)cc1,-25.2% [at 23.5 µM]
15,CCOc1ccc(S(=O)(=O)N2CCCCC2)cc1NC(=O)c1ccccc1,18.5%
16,COc1ccc(-c2nc(-c3cccc(C)c3)no2)cc1OC,-1.21%
17,Nc1ccc(S(=O)(=O)Nc2cnc3ccccc3n2)cc1,-11.6%
18,COc1ccc(S(=O)(=O)Cc2ccc(C(=O)N3CCN(c4cccc(C)c4)C(C)C3)o2)cc1 (stereo not drawn),-11.2%
19,Cc1ccccc1OCC(=O)OCC(=O)NCCc1ccccc1,21%
20,COC(=O)C[C@@H]1CC[C@@H]2[C@H](COc3ccc(NC(=O)c4cc(C)on4)cc3C(=O)N2C)O1,-12.3%
21,CC(=O)N1Cc2cc(C(=O)NCC(F)(F)F)nc(-c3cccc(-c4cccnc4)c3)c2[C@@H]1CCO,-7.78%
